# Compounds with a hit are over-represented: about 0.7% of the library has one in this group of screens.
# Vif-A3G inh: blocks the Vif interaction with human APOBEC3G | Q9HC16 | HeLa A3G-eYFP + Vif (tagged APOBEC3G with the HIV-1 protein that degrades it), YFP fluorescence, overnight | Potency, µM (highest dose often 46.1 µM), inactives show at the top dose activity, negative = active, usual class: inhibitors | 410,000 compounds, 0.076% hits; further: potency means the concentration at half of the fitted maximal effect; on the % scale 0 is the no-effect control and ±100 the full control effect; nearly all actives have a fitted effect of over 60% in size
# Target sequence (Q9HC16 whole entry, looked up): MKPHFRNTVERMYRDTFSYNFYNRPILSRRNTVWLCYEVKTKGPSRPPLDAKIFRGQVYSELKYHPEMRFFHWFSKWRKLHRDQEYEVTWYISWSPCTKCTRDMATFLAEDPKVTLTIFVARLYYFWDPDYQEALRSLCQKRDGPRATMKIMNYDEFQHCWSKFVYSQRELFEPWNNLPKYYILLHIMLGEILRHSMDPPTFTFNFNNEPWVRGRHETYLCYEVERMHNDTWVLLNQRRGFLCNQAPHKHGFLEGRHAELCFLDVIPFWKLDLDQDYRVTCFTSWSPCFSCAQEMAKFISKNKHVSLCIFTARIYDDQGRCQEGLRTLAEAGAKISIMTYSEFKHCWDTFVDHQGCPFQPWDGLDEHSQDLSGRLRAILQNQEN
#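 Read-out is eYFP fluorescence (Ex 488/Em 500-530) from Vif-expressing HeLa A3G-eYFP cells; more signal means A3G escaped Vif-mediated degradation. Cells plated overnight, compound pinned in, incubated overnight at 37 deg C.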
# Vif-APOBEC3F blk: Vif-A3F binding inhibition; HeLa A3F-eYFP + Vif (tagged APOBEC3F with the HIV-1 protein that degrades it), YFP fluorescence increase; Potency, µM (titrated, usually from 46.1 µM), for the others: top-dose activity, negative = active; 390,000 compounds, 0.2% hits; further: potency means the concentration at half of the fitted maximal effect; % of control where 0% means no effect; nearly all actives have a fitted effect of over 65% in size
#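 Fluorescence increase (Ex 488/Em 500-530) after overnight compound treatment at 37 deg C flags inhibition of Vif-driven A3F-eYFP loss in stable HeLa A3F-eYFP/Vif cells seeded overnight beforehand.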
# PINK1 expr mod: modulators of PINK1 expression; 410,000 compounds, 0.2% hits; Potency, µM (titrated, usually from 76.6 µM), for the others: at the top dose activation (PINK1 increase), most hits filed as activators; AID 624263; PINK1 immunofluorescence, high-content cytometry, 24 h; active means well fitted activation curve with a large enough effect; inconclusive means small, poorly fitted or top-dose-only effect; cell line not stated here; further: potency means the concentration at half of the fitted maximal effect; % of control where 0% means no effect; nearly all actives have a fitted effect of over 65% in size
#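 Cells are seeded, rested 12 hours, then given compound at five concentrations or DMSO for 24 hours. After fixation, blocking and antibody staining, PINK1 amount and mitochondrial localization are scored; CCCP serves as control.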
# Epigenetic reg: regulators of epigenetic silencing causing reporter derepression in mouse cells; AID 1865; Potency, µM (highest dose often 53.9 µM), inactives show at the top dose GFP activation, usual class: activators; murine LDR cells, GFP reporter derepression, 30 h; 280,000 compounds, 0.2% hits; further: potency means the concentration at half of the fitted maximal effect; % of control where 0% means no effect; nearly all actives have a fitted effect of over 60% in size
#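 In this reporter-derepression format, murine cells bearing a silenced integrated CMV-GFP locus incubate with test compound (30 h, 37 C), then are washed and imaged; fluorescent objects of 20–120 um count as induced cells.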
# GLS inhibitor: glutaminase GLS (human) inhibition; O94925; GLS enzymatic activity, qHTS titration; Potency, µM (doses to about 45.5 µM), for the others: top-dose activity change, negative = inhibition, most hits filed as inhibitors; 410,000 compounds, 0.21% hits; AID 624170; further: potency means the concentration at half of the fitted maximal effect; on the % scale 0 is the no-effect control and ±100 the full control effect
#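 Glutamate formation by hKGA was monitored fluorometrically using coupled glutamate oxidase, HRP and Amplex Red. Substrate was added as 1 mM L-glutamine solution; incubation was 30 min at RT after an initial read.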
# GLS confirm: confirmation of human glutaminase inhibitors | shares compounds with GLS inhibitor | biochemical glutaminase enzyme inhibition assay | Potency, µM (titrated, usually from 46.1 µM), inactives show at the top dose activity change, negative = inhibition, hits mostly inhibitors | 35 tested, under 10 active; calls by dose curve
# GLS HRP counter: coupled enzyme interference in glutaminase inhibitor counterscreen. activity change, negative = inhibition, % at 46.1 µM. 35 tested, under 10 active. HRP/glutamate oxidase coupled Amplex Red fluorescence counterscreen. shares compounds with GLS inhibitor
# HEK293 tox: counter-screen for glutaminase inhibitors: HEK-293 cytotoxicity | shares compounds with GLS inhibitor | HEK-293 viability, CellTiter-Glo luminescence, 24 h | activity change, negative = cytotoxicity, % at 46.1 µM | 35 tested, under 10 active | AID 624264
# Active calls of the source: *; ? = inconclusive; nt = no result shown; [ ] = another dose, or the depositor's remark. Unless noted, the call rests on the fitted dose curve; in most records, active means well fitted curve in the direction sought with a large enough effect; inconclusive means small, poorly fitted or top-dose-only effect, or another doubt; inactive means no such curve, though single readings can be large; an effect the other way counts as inactive or inconclusive.
SMILES,Vif-A3G inh,Vif-APOBEC3F blk,PINK1 expr mod,Epigenetic reg,GLS inhibitor,GLS confirm,GLS HRP counter,HEK293 tox
CC/C=C\C/C=C\C/C=C\CCCCCCCCCCCC(=O)O,nt,nt,nt,5%,nt,nt,nt,nt
CCOC(=O)CC(NS(=O)(=O)c1ccc2[nH]cc(C(=O)O)c(=O)c2c1)c1ccc(OCC)c(OC)c1 (stereo not drawn),3%,-18%,-2%,nt,16µM*,21µM*,6,-1
O=S(=O)(Nc1ccccc1O)c1cccc2cccnc12,-1%,4%,2%,-6%,?,-3%,?,-5
O=C(O)c1ccccc1NS(=O)(=O)c1cccc(-n2sc3ccccc3c2=O)c1,3%,6%,1%,nt,7.1µM*,5.2µM*,11,8
COc1ccc2nc(N3CCCCC3)c(C#N)cc2c1,-7%,-19%,1%,-1%,-5%,nt,nt,nt
Cc1csc(CN(C)C(=O)c2sc3ncnc(NCC4CCCO4)c3c2C)n1 (stereo not drawn),nt,nt,-1%,nt,nt,nt,nt,nt

# Source: PubChem BioAssay
